Drawing on ChEMBL document CHEMBL4513216, “Probing the Open Global Health Chemical Diversity Library for Multistage-Active Starting Points for Next-Generation Antimalarials” (ACS Infect Dis, 2020), this text covers INHIBITION for 109 compounds.

Among all 68,000 compounds or so, about 2,700 (4%) showed an effect of 50% or more. The entries come from a sample that favours strong results as a whole.

The assay deals with Plasmodium berghei. Nature of the assay: Screen against P. berghei liver stage (PbLuc), transformed with Luciferase, at 2uM. It counts as functional, HepG2. As to conditions: tested at 2 uM.
On to `CCCc1n[nH]c(=O)n1Cc1ccc(OC)cc1`, for which the INHIBITION is reported as -13.14%.
As for `CC(=O)N1Cc2ccccc2C[C@H]1C(=O)N(C)Cc1ccccn1`, the figure is 58.12%.
As to `Cn1cccc1C(=O)NC(C)(C(N)=O)c1cccc(C(F)(F)F)c1` (centres undefined), the INHIBITION is -23.95%.
For `COCc1ccccc1C(=O)N1CCCC(n2nc(C)cc2C)C1` (centres undefined), the INHIBITION came to 21.91%.
As for `Cc1nc(NCc2noc(C3CCCO3)n2)c2sccc2n1` (centres undefined), the INHIBITION stood at 61.69%.
With `CNC(=O)c1cccc(NC(=O)Cn2nc(-c3cccs3)oc2=O)c1`, the INHIBITION came out at 17.39%.
Consider `CN(C)C(=O)CN1CC[C@H]2[C@H]1CCN2c1ncccn1`, for which the INHIBITION is 22.18%.
The figure for `CSC1(CNC(=O)NC(C)c2ccc(F)cc2)CCOCC1` (centres undefined) is 51.43%.
Turning to `CNC(=O)C1Cn2ccnc2C2(CCN(Cc3cccc(C)n3)CC2)O1` (centres undefined), the INHIBITION was found to be -15.95%.
In the case of `Cc1ncsc1CN1CCn2c(COCC3CC3)cnc2C1C` (centres undefined), the INHIBITION was determined as -21.27%.
As for `CC(NCc1cccc(COC2CCCC2)c1)c1cnn(C)c1` (centres undefined), the INHIBITION was 12.83%.
For the compound `CC(C)N1CCC2(CC1)CN(C)C(=O)C[C@H]2C(F)(F)F`, the INHIBITION is reported as -24.39%.
The figure for `O=C(NCc1cc(-c2ccccc2)no1)NC1CCCCNC1=O` (centres undefined) is 65.38%; for `Cc1n[nH]c2c1C(c1ccc(Cl)cc1)SCC(=O)N2` (centres undefined) it is 47.85%.
The figure for `CCS(=O)(=O)N1CCC(NC(=O)c2cc(C)ccc2O)CC1` is -12.19%.
Take `Cc1cnc(N2CCC3(CCN(CC4CC4)C3=O)CC2)nc1`: the INHIBITION is recorded as 51.19%.
Regarding `O=S(=O)(C1CC1)N1CCCn2nnc(Cn3cccc3)c2C1`, the INHIBITION was 23.81%.
With `CCS(=O)(=O)c1ccc2oc([C@H]3CCN(Cc4ccccc4)C3)nc2c1`, the INHIBITION was determined as 55.66%.
Take `O=S(=O)(Cc1ccccc1)NCC1CCCN(Cc2cccs2)C1` (centres undefined): the INHIBITION turned out to be 64.35%.
For the compound `Cc1noc(C(C)N2CCN(CCn3ccccc3=O)CC2)n1` (centres undefined), the INHIBITION is recorded as 25.78%.
As for `Cc1cccc(CNc2nnc(C(C)C)o2)c1`, the figure is 3.62%.
Take `Cc1cc(CN(C)C2CCCN(c3cccnn3)C2)on1` (centres undefined): the INHIBITION amounted to 13.35%.
Consider `COc1cccc(Cn2cc(C3=CCN(CC(=O)N(C)C)CC3)cn2)c1`, for which the INHIBITION came to 57.41%.
The figure for `COc1ccc(CN2CC[C@H](O)[C@@H]2Cc2cnn(C)c2)cc1` is -10.92%; for `CCn1nccc1CNC(=O)C1CCCC1` it is -56.08%.
As to `Nc1cc2c(nn1)CCN(C(=O)c1csc(-c3cccs3)n1)C2`, the INHIBITION is reported as 38.67%.
Turning to `CC(NCc1cnn(C)c1)c1ccc(OCc2nccn2C)cc1` (centres undefined), the INHIBITION is 37.18%.
As for `O=C(NC[C@]12COC[C@H]1CN(Cc1ccco1)C2)c1ccccc1`, the figure is -36.34%.
The figure for `Cc1ccc(C(=O)NS(=O)(=O)c2cccc3cnccc23)c(=O)[nH]1` is -14.17%; for `CC1CN(Cc2noc(C3CC3)n2)CCN1Cc1nccn1C` (centres undefined) it is 14.82%.
For the compound `CC(C)C(=O)N1CCN(Cc2ccccn2)CC2(CC(=O)N(C)C2)C1` (centres undefined), the INHIBITION is given as 31.5%.
As to `CC(=O)N1CCC2(CC1)CN(C)C(=O)C[C@H]2C(F)(F)F`, the INHIBITION stood at 64.92%.
As to `Cc1nnc([C@@H]2C[C@H]3CN(C4CCC4)C[C@H]3O2)[nH]1`, the INHIBITION is given as 4.07%.
As for `c1cnn(CC2CN(c3ncnc4ccsc34)CCO2)c1` (centres undefined), the INHIBITION is recorded as 32.39%.
In the case of `CN(Cc1nccn1CC(F)(F)F)C(=O)c1cccc(N(C)C)c1`, the INHIBITION is 27.53%.
As for `CS(=O)(=O)c1cccc(S(=O)(=O)NC(=O)CC2CCCC2)c1`, the figure is 63.54%; as for `Cc1nc(CN2CCCC(c3nccs3)C2)cs1` (centres undefined), -33.32%; as for `CC(C)NC(=O)N1CCC2(CC(C(=O)NCc3cccnc3)=NO2)C1` (centres undefined), -7.01%.
`CN1CCC(c2cccc(-c3cccc(C(=O)O)c3)n2)CC1`: the INHIBITION is recorded as -14.73%.
The figure for `CN(C)Cc1ccc(C2CCCCN2C(=O)c2ncccc2O)cc1` (centres undefined) is 56.16%; for `N#Cc1ccc(CNC(=O)NC2CCN(CC(F)F)CC2)cc1` it is -39.58%.
The figure for `CN(C)CC(=O)N1Cc2nc(C(=O)N3CCCN(C)CC3)oc2C1` is 13.25%; for `Cc1cncc(C2CCCN(CC3CCC3)C2)n1` (centres undefined) it is 50.63%.
`CCN(CC)c1ccc(NS(=O)(=O)c2cnn(C(C)C)c2)cn1`: the INHIBITION stood at 3.17%.
The figure for `CCOc1ccc(S(=O)(=O)N(C)Cc2cnn(CC)c2)cc1` is -44.7%; for `Cc1cccc(C(C(=O)N(C)CCc2cn[nH]c2)N(C)C)c1` (centres undefined) it is 67.28%; for `CC(C)c1nc(CN2CCCC2Cn2cccn2)no1` (centres undefined) it is -97.56%.
With `Cn1cnnc1C1CCN(c2nc3ccccc3o2)CC1`, the INHIBITION is reported as 53.81%.
Turning to `CS(=O)(=O)N1CC2(CCN(C(=O)c3csnn3)CC2)c2ccccc21`, the INHIBITION is 54.01%.
Consider `CC(=O)N1CCC(Cc2nccnc2-c2c(C)n[nH]c2C)C1` (centres undefined), for which the INHIBITION is given as 26.14%.
The figure for `Cc1ccc(N2CCCC(N(C)c3ncnc4c3CCC4)C2)nn1` (centres undefined) is -28.33%; for `O=C1CCC[C@]2(CN(S(=O)(=O)N3CCCCC3)C[C@H]2c2cccnc2)N1` it is -0.64%.
On to `c1ccc(-c2nnc(CNCCn3cccn3)o2)cc1`, for which the INHIBITION is 51.32%.
With `O=C([C@@H]1CCO[C@@H]2CCN(CC3CCOCC3)C[C@H]21)N1CCCO1`, the INHIBITION is -3.19%.
In the case of `Cc1ccc(CN2CCOC3(CCN(C(=O)C4CC=CC4)CC3)C2)cc1`, the INHIBITION was -41.1%.
Regarding `COCCN1CCCn2cnc(CNC3CCCC3)c2C1`, the INHIBITION is reported as -24.29%.
Take `Cc1n[nH]cc1CNC(C)c1cccc(N2CCCC2=O)c1` (centres undefined): the INHIBITION is listed as 11.31%.
In the case of `COc1c(Cl)cccc1NCc1csc(NC(C)=O)n1`, the INHIBITION is given as -49.16%.
Take `COC(=O)[C@@H](Nc1nc(C2CCCC2)nc2c1cnn2C)[C@@H](C)O`: the INHIBITION worked out at 40.4%.
`CN(CCc1ccccn1)c1cc(N2CCCCC2)ncn1`: the INHIBITION is on record as 26.74%.
As to `Cn1cc(CN2CC[C@@H]3[C@@H](CCC(=O)N3CCc3c[nH]cn3)C2)cn1`, the INHIBITION is recorded as -21.16%.
For the compound `O=C(CN1CCN(c2ccnc3c(F)ccc(F)c23)CC1)N1CCCC1`, the INHIBITION is 3.01%.
Take `CCc1csc(CNC2CCN(Cc3ccccc3)C2)n1` (centres undefined): the INHIBITION was 50.59%.
On to `Cc1ccnc(SCC(=O)Nc2csc3nc(=O)c(C)nn23)n1`, for which the INHIBITION came to 35.42%.
For `Cn1cccc1CCC(=O)N1CCC2(CC1)c1ccccc1CC2O` (centres undefined), the INHIBITION worked out at -57.12%.
As for `CC(Cn1cccn1)NCc1nc(-c2cccs2)no1` (centres undefined), the INHIBITION came out at 51.21%.
Regarding `Cc1ccccc1CN1CCN(Cc2nccn2C)CC1`, the INHIBITION was 20.28%.
In the case of `CN1CC2(CCCN(Cc3nnc(-c4ccccc4)o3)CC2)OC1=O` (centres undefined), the INHIBITION was determined as -16.62%.
In the case of `CCc1ncncc1C(=O)NCCNS(=O)(=O)c1ccccc1`, the INHIBITION is recorded as 48.68%.
For the compound `c1coc(CN2CCn3c(COCC4CC4)nnc3C2)c1`, the INHIBITION was determined as -0.24%.
Consider `c1csc(-c2nc(CN3CCOC(Cn4cccn4)C3)cs2)c1` (centres undefined), for which the INHIBITION was 45.83%.
`CCc1nccn1C1CCCN(C(=O)c2cnn3ccc(C)nc23)C1` (centres undefined): the INHIBITION came out at -14.3%.
In the case of `CN(C)CCCNC(=O)c1cnc(Cc2ccc(F)cc2)s1`, the INHIBITION is listed as -12.27%.
For the compound `COc1ccc(OC)c(-n2nnnc2SCC2CCCCO2)c1` (centres undefined), the INHIBITION was -10.78%.
The figure for `Cc1ccc(CN2C[C@H](OCC3CCOCC3)[C@H]3COC[C@H]32)o1` is 18.32%; for `c1cc(-c2noc([C@@H]3CCCN3CC3CC3)n2)cc(N2CCCC2)n1` it is 74.33%; for `COc1c(CNC(c2ccccc2)c2ccc(F)cc2)c(C)nn1C` (centres undefined) it is 13.67%.
As for `CN(C)c1cc(CNC(=O)c2cc(Cl)ccn2)ccn1`, the figure is 49.01%; as for `c1cnc(-c2nc(CN3CCn4c(nnc4C4CC4)C3)cs2)nc1`, 63.64%; as for `NC(=O)C(Cc1ccccc1)NS(=O)(=O)Cc1ccccc1Cl` (centres undefined), -7.47%.
In the case of `CC(C)NC(=O)N1C[C@@H]2C[C@H](C(=O)NCc3ccccc3)[C@H](C1)O2`, the INHIBITION is reported as 36.17%.
As for `c1cncc(COCC2CN(Cc3ccsc3)Cc3ccnn3C2)c1` (centres undefined), the INHIBITION is -10.99%.
In the case of `CC(C)CN1CCC2(C=C(C(=O)NC3CC3)c3ccccc32)CC1`, the INHIBITION is on record as -14.63%.
With `c1cncc(COC2COC3(CCN(c4cnccn4)CC3)C2)c1` (centres undefined), the INHIBITION amounted to -16.36%.
`Cc1nc(C(=O)NC2CCN(CCOc3ccc(Br)cc3)CC2)cs1`: the INHIBITION is 31.51%.
`Cc1cccc(CN2C(=O)C[C@H]3[C@@H]2CCN3Cc2ccccn2)n1`: the INHIBITION is reported as -11.91%.
`CCS(=O)(=O)c1ccc2oc([C@H]3CCN(Cc4cccnc4)C3)nc2c1`: the INHIBITION was 16.12%.
With `COCCN1CCC(CNC(=O)C2(c3cc(C)cc(C)c3)CC2)CC1`, the INHIBITION came out at 39.72%.
In the case of `Cc1nc(CN2CCCCC2CCc2ccc(O)cc2)co1` (centres undefined), the INHIBITION turned out to be 0.58%.
On to `O=C(c1ccc2c(c1)OCO2)N1CCC[C@]2(C[C@H](OCC3CC3)CO2)C1`, for which the INHIBITION was 10.43%.
As to `Cc1cc(C)nc(C2(C)CCCN2CCO)n1` (centres undefined), the INHIBITION was -8.85%.
As for `CN(C)c1ccc(C(=O)N2CCCC(n3cccn3)C2)cn1` (centres undefined), the INHIBITION is reported as 39.54%.
For the compound `O=C(NCc1ccoc1)Nc1cc(C(F)(F)F)c[nH]c1=O`, the INHIBITION is on record as -7.02%.
Consider `Cc1ccc(C)c(OCC(=O)NC2CCN(c3ccccn3)CC2)c1`, for which the INHIBITION is 63.89%.
As to `CC(Oc1cc(Cl)cc(Cl)c1)C(=O)NCCS(N)(=O)=O` (centres undefined), the INHIBITION was -10.59%.
On to `Cc1nnsc1C(=O)NCc1cccnc1N1CCCC(O)C1` (centres undefined), for which the INHIBITION was 41.59%.
On to `O=c1[nH]c(-c2ccc(Cl)cc2)nc2c1CCNC2`, for which the INHIBITION was determined as 57.21%.
Turning to `O=C(Nc1nncs1)NC1CCCc2c1cnn2CCO` (centres undefined), the INHIBITION is on record as 8.27%.
Take `CC(C)N1CCOC[C@H]1c1nc(C(C)(C)C)c[nH]1`: the INHIBITION amounted to -0.14%.
As for `Cc1ccc(F)c(NS(=O)(=O)c2cc3c(c(C(=O)O)c2)OCCO3)c1`, the INHIBITION is recorded as -45.83%.
For `O=C(NCCCN1CCOCC1)c1ccn(COc2ccc(Br)cc2)n1`, the INHIBITION is 12.84%.
Regarding `O=C(c1ccncc1)N1C[C@H]2CC[C@@H](C1)N(C(=O)C1CCCC1)C2`, the INHIBITION was 63.1%.
Take `CCOc1ncccc1C(=O)N1CCCC(c2nccn2CCOC)C1` (centres undefined): the INHIBITION is on record as -32.59%.
In the case of `O=C(NCCc1nnc2n1CCC2)N1CCC2(CCCCC2)C1`, the INHIBITION is -9.03%.
For `CO[C@H]1CC[C@H]2[C@H]1OCCN2CCOCc1ccccc1`, the INHIBITION came to -4.99%.
Regarding `CS(=O)(=O)N1CCC2(CCN(C(=O)c3cccs3)CC2)CC1`, the INHIBITION is given as 11.79%.
Regarding `CC(C)c1nccn1CCCNC(=O)c1ccc(-c2cncnc2)nc1`, the INHIBITION is listed as 27.84%.
For the compound `CCCc1cc(=O)[nH]c(-c2cccc(CN3CCN4CCCC4C3)c2)n1` (centres undefined), the INHIBITION is -19.98%.
For the compound `Cc1noc(-c2ccc(N3CCCC(C(=O)N4CCSCC4)C3)nc2)n1` (centres undefined), the INHIBITION was -13.24%.
